Results filed as inconclusive are left out. Where a call stands in place of a potency, no number is given. Active and inactive are the calls of the source. Calls come from the whole dose curve; as a rule, active = well fitted inhibition curve with a large enough effect; inconclusive = small, poorly fitted or top-dose-only effect; inactive = no such curve, though single readings can be large or run the other way.

The subject of this test is Zika virus NS2B-NS3 protease (unlinked complex). As to the kind of experiment: Primary screen GU Rhodamine qHTS for Zika virus inhibitors: Unlinked NS2B-NS3 protease assay (AID 1347159). Note: nearly all actives have a fitted effect of over 60% in size. The following applies: Recombinant ZIKV NS2B-NS3 protease, Rhodamine110 substrate fluorescence; series mostly up to 107 µM. In short, it runs like this:
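Percent inhibition came from the 15-min rise in Rhodamine110 fluorescence (1.5 microM substrate, ~15% conversion), normalized to no-inhibitor and no-enzyme wells and Hill-fitted. Unlinked protease, 25 nM, pH 8.0 Tris buffer; compounds up to 114 microM, 15-min preincubation.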
For orientation: qHTS replaces the single test concentration by a dilution series.
On to `COC(=O)/C=C/C12COC(C)(C)C1C(O)C(OC(C)=O)C1(C)C2CCC2(C)C(c3ccoc3)OC(=O)C3OC321` (stereo not given), for which the Potency entry is “inactive”. On to `CC(C)[C@@H]1C(=O)N(S(C)(=O)=O)[C@@H]2CCN(C(=O)/C=C/CN3CCCCC3)[C@H]21`, for which the Potency entry is “inactive”. The same measure, in the same setting: in the case of `C=C[C@H]1CN2CC[C@H]1C[C@@H]2C(O)c1ccnc2ccc(OC)cc12` (stereo not given in full) it was “inactive”.

Turning to `CCn1cc(NC(=S)Nc2cc(Cl)ccc2OC)c(C(N)=O)n1`, the Potency result is “inactive”. Same read-out and setting: the value for `CCn1c(=O)c(-c2ccn[nH]2)cc2c(C)nc(N)nc21` was “inactive”; that for `CN[C@H](CC(C)C)C(=O)N[C@H]1C(=O)N[C@@H](CC(N)=O)C(=O)N[C@H]2C(=O)N[C@H]3C(=O)N[C@H](C(=O)N[C@H](C(=O)O)c4cc(O)cc(O)c4-c4cc3ccc4O)[C@H](O[C@H]3C[C@](C)(N)[C@@H](O)[C@H](C)O3)c3ccc(c(Cl)c3)Oc3cc2cc(c3O[C@@H]2O[C@H](CO)[C@@H](O)[C@H](O)[C@H]2O[C@H]2C[C@](C)(NCc3ccc(-c4ccc(Cl)cc4)cc3)[C@@H](O)[C@H](C)O2)Oc2ccc(cc2Cl)[C@H]1O` was “inactive”; that for `C=C1C(OC2OCC(O)C(O)C2O)CC2C(C)(C)C(O)CCC2(C)C1CC/C(C)=C\CO` (stereo not given) was “inactive”.

Regarding `COc1ccc2nc(S(=O)(=O)Cc3ncc(C)c(OC)c3C)[nH]c2c1`, the Potency result was “inactive”.

Consider `COc1ccc(CN2C(=O)C(=O)c3cc(S(=O)(=O)N4CCC[C@H]4COc4cccnc4)ccc32)cc1`, for which the Potency entry is “inactive”. The same measure, in the same setting: in the case of `CC12CCC3c4ccc(O)cc4CCC3C1CC(OC1OC(C(=O)O)C(O)C(O)C1O)C2O` (stereo not given) it was “inactive”. In the case of `O=C(CC(c1ccccc1)c1ccccc1)N1CCN(C(c2ccccc2)c2ccccc2)CC1`, the Potency result was “inactive”. The same measure, in the same setting: the value for `NC(=O)C(CCC(F)(F)F)N(Cc1ccc(-c2ncon2)cc1F)S(=O)(=O)c1ccc(Cl)cc1` (stereo not given) was “inactive”; that for `CC[C@H]1OC(=O)[C@H](C)[C@@H](O[C@H]2C[C@@](C)(OC)[C@@H](O)[C@H](C)O2)[C@H](C)[C@@H](O[C@@H]2O[C@H](C)C[C@H](N(C)C)[C@H]2O)[C@](C)(O)C[C@@H](C)C(=O)[C@H](C)[C@H]2OC(=O)O[C@@]21C` was “inactive”; that for `COc1ccc([C@H]2CNC(=O)C2)cc1OC1CCCC1` was “inactive”. On to `C=C1CCC[C@]2(C)CC[C@@H](C(=C)C(=O)O)[C@H](O)[C@@H]12`, for which the Potency entry was “inactive”. Turning to `C[C@@H]1O[C@@H](O[C@H]2[C@H](O)[C@@H](O)[C@H](OC[C@H]3O[C@@H](OC(=O)[C@]45CCC(C)(C)C[C@H]4C4=CCC6[C@@]7(C)CC[C@H](O[C@@H]8OC[C@H](O)[C@H](O[C@@H]9O[C@H](CO)[C@@H](O)[C@H](O)[C@H]9O)[C@H]8O)[C@@](C)(CO)C7CC[C@@]6(C)[C@]4(C)CC5)[C@H](O)[C@@H](O)[C@@H]3O)O[C@@H]2CO)[C@H](O)[C@H](O)[C@H]1O` (stereo not given in full), the activity change, negative = inhibition is 4.91% [at 19.1 µM] (inactive). Turning to `COc1ccc(C2(O)c3ccccc3NC(=O)C2O)cc1` (stereo not given), the Potency entry was “inactive”. For `COC(=O)N[C@H](C(=O)N1[C@@H]2CC[C@@H](C2)[C@H]1c1nc2ccc(-c3ccc4c(c3)C(F)(F)c3cc(-c5cnc([C@@H]6CCC7(CC7)N6C(=O)[C@@H](NC(=O)OC)C(C)C)[nH]5)ccc3-4)cc2[nH]1)C(C)C`, the Potency result is “inactive”. Still for that read-out and setting: the value for `CC(=O)N1CCc2ccc(O)c(OC3OC(COC4OCC(O)(CO)C4O)C(O)C(O)C3O)c2C1Cc1ccc(O)cc1` (stereo not given) was “inactive”; that for `O=C(COc1cccc2c(=O)[nH]ccc12)c1ccccc1` was “inactive”; that for `C=C1CN(Cc2ccc(C(=O)Nc3ccccc3N)cc2)C(=O)c2ccccc21` was “inactive”.

In the case of `Cc1c2cc(c(C(=O)O)c1C)OC1OC(C(O)C(O)C1O)C(O)C(O)C1OC(O2)C(O)C(O)C1O` (stereo not given), the Potency result was “inactive”. On the same count and under the same terms, in the case of `CN1CCN(Cc2ccc(-c3cnc4[nH]cc(-c5ccc6[nH]ccc6c5)c4c3)cc2)CC1` it was “inactive”. For the compound `CC1(C)CC[C@]2(C(=O)O[C@@H]3O[C@H](CO[C@@H]4O[C@H](CO)[C@@H](O)[C@H](O)[C@H]4O[C@@H]4O[C@H](CO)[C@@H](O)[C@H](O)[C@H]4O)[C@@H](O)[C@H](O[C@@H]4O[C@H](CO)[C@@H](O)[C@H](O)[C@H]4O)[C@H]3O)CC[C@]3(C)C(=CCC4[C@@]5(C)CC[C@@H](O)[C@@](C)(C(=O)O[C@@H]6O[C@H](CO)[C@@H](O)[C@H](O)[C@H]6O)C5CC[C@]43C)[C@@H]2C1` (stereo not given in full), the activity change, negative = inhibition was 14.6% [at 19.1 µM] (inactive). For the compound `CC[C@H]1OC(=O)[C@](C)(F)C(=O)[C@H](C)[C@@H](O[C@@H]2O[C@H](C)C[C@H](N(C)C)[C@H]2O)[C@](C)(OC)C[C@@H](C)C(=O)[C@@H](C)[C@H]2N(CCCCn3cc(-c4cccc(N)c4)nn3)C(=O)O[C@]12C`, the Potency result is “inactive”. For the compound `CCC1C(=O)N(C)c2cnc(Nc3ccc(C(=O)NC4CCC(N5CCN(CC6CC6)CC5)CC4)cc3OC)nc2N1C(C)C` (stereo not given), the Potency result is “inactive”. Still for that read-out and setting: the value for `CC1(C)CCC2(C(=O)OC3OC(CO)C(O)C(O)C3O)CCC3(C)C(=CCC4C5(C)CCC(OC6OC(C(=O)O)C(OC7OC(CO)C(O)C(O)C7O)C(OC7OC(CO)C(O)C(O)C7O)C6O)C(C)(C)C5CCC43C)C2C1` (stereo not given) was “inactive”; that for `O=C1Nc2ccccc2C(O)(c2ccccc2)C1O` (stereo not given) was “inactive”. Still for that read-out and setting: the value for `COc1c/c(=C2\C=c3ccccc3=N2)[nH]/c1=C\c1[nH]c(C)cc1C` was “inactive”. Same read-out and setting: in the case of `Cc1ccc(S(=O)(=O)c2ccc([N+](=O)[O-])o2)cc1` it was “inactive”.

On to `Cc1ccccc1-n1c([C@H](C)Nc2nc(N)nc3nc[nH]c23)nc2cccc(C)c2c1=O`, for which the Potency entry was “inactive”. Same read-out and setting: the value for `COc1ccc(CCO[C@@H]2CCCC[C@H]2N2CC[C@@H](O)C2)cc1OC` was “inactive”.

In the case of `C=C1C[C@]23C[C@H]1CC[C@H]2[C@@]12CC[C@H](O)[C@@](C)(C(=O)O1)[C@H]2[C@@H]3C(=O)O`, the Potency result is “inactive”.

On to `CCN(CC)CCN(Cc1ccc(-c2ccc(C(F)(F)F)cc2)cc1)C(=O)Cn1c(SCc2ccc(F)cc2)nc(=O)c2c1CCC2`, for which the Potency result was “inactive”. On the same count and under the same terms, in the case of `CC1OC(OC2C(OC3C(O[C@H]4CC[C@@]5(C)C(CC[C@]6(C)C5C(=O)C=C5C7CC(C)(C)CC(O)[C@]7(C)CC[C@]56C)C4(C)C)OC(C(=O)O)C(O)C3O)OCC(O)C2O)C(O)C(O)C1O` (stereo not given in full) it was “inactive”; in that of `C/C=C/C=C/C(O)=C1\C(O)=C(C)C(=O)[C@@]2(C)OC(=O)[C@@](C)(NC(=O)/C=C/C(=O)O)[C@@H]12`, “inactive”. The same measure, in the same setting: in the case of `C[C@@H]1C(=O)OC[C@H]2C(C(=O)O)=C[C@@H]3CC(C)(C)C[C@]312` it was “inactive”; in that of `Cc1cc(O)c(-c2ccc([C@@H](C)CN(C)C)cc2)c2c1[nH]c(=O)c1sccc12`, “inactive”; in that of `C=C1C[C@]23C[C@H]1CC[C@H]2C1=C[C@H]2OC(=O)[C@@](C)([C@H]1[C@@H]3C(=O)O)[C@H]2O`, “inactive”. As to `CC(=O)NC[C@H]1CN(c2ccc(N3CCN(C(=O)CO)CC3)c(F)c2)C(=O)O1`, the Potency result was “inactive”.

These data come from PubChem BioAssay (NCATS).
